Screens: PubChem, several laboratories
Only some compounds are listed: those with a hit (about 5.4% of all), similar ones and a draw of the others.
ALR inh: inhibitors of human ALR sulfhydryl oxidase, primary screen, biochemical, H2O2 detection, HRP-luminol luminescence, single point; FAD-linked sulfhydryl oxidase ALR (Homo sapiens), P55789; purified ALR, DTT oxidation; inhibition, % (no concentration beside the values); 290,000 compounds, 3.8% hits;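 active = mean replicate inhibition above about 79%, with every replicate also reaching it, limit read from the data; inconclusive = only one of the two criteria met; inactive = mean below limit and not every replicate reaching it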
PP1 inh: PP1-alpha phosphatase inhibitors, primary screen, counter-screen for PP5 inhibitor project, biochemical, fluorescence, OMFP substrate, single point | purified PP1alpha | AID 2235, 2010 | 320,000 compounds, 0.9% hits | inhibition, % at 6.7 µM | Serine/threonine-protein phosphatase PP1-alpha catalytic subunit (Homo sapiens), P62136;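 active = inhibition above the mean inhibition of all tested compounds plus 3 SD, computed separately for each screening campaign, cut at about 15% in these data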
PP5 primary: PP5 phosphatase inhibitors, primary screen, biochemical, fluorescence. purified PP5c, OMFP substrate fluorescence. inhibition, % at 6.7 µM. 320,000 compounds, 0.18% hits;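 active = inhibition above the campaign's mean inhibition across all tested compounds plus 3 SD, cut at about 9.5% in these data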;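 also: 0% = DMSO only and 100% = 100 µM cantharidin control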
Target sequence (P53041 whole entry, looked up): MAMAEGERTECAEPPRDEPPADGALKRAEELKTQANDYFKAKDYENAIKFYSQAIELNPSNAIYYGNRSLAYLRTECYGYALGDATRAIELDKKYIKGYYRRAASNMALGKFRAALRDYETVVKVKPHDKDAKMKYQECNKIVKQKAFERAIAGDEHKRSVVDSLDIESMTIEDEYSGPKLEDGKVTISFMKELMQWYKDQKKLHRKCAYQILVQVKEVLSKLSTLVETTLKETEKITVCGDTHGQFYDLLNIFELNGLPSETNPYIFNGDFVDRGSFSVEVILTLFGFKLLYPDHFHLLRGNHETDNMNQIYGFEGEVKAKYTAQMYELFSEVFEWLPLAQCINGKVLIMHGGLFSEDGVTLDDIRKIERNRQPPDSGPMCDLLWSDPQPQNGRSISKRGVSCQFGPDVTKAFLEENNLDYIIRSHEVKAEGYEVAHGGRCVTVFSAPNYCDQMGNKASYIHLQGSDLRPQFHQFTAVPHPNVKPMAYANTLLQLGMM
CSC inhib: cancer stem cell viability inhibitors, primary screen, luminescence; cancer stem cell-like cells viability; inhibition, % at 7.5 µM; 300,000 compounds, 1.1% hits; AID 2717, 2010; in the data active = inhibition above about 75%; inconclusive = no clear call, values can overlap the other calls; tested in HMLE shEcad cells
Calb FLC: C. albicans growth inhibition with fluconazole, primary screen, CaCi-2 strain, Alamar Blue fluorescence; 300,000 compounds, 0.57% hits; C. albicans CaCi-2 (fluconazole-resistant clinical isolate) + fluconazole, 48 h; AID 1979, 2009; growth inhibition, % (concentration not given with the values);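 active = growth inhibition above about 58% in most replicates, limit read from the data, passing the limit was not always enough; inconclusive = exactly half the replicates above a set limit; inactive = most replicates below a set limit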;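 also: all wells also contain fluconazole at 8 µg/ml as a sub-toxic cotreatment; 0% = median of DMSO wells and 100% = median of geldanamycin control wells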
Active calls of the source: *; ? = inconclusive; . = no result shown.

SMILES	ALR inh	PP1 inh	PP5 primary	CSC inhib	Calb FLC
COc1ccccc1N1C(=O)CC(N2CCN(c3ccc([N+](=O)[O-])cc3)CC2)C1=O (centres undefined)	-9.9	0.2	2.8	-2.7	3.9
Cc1ccc(NC2CCCN(C(=O)c3ccc(F)cc3)C2)cc1C (centres undefined)	90.1*	1.0	-0.2	-13.0	1.5
CC(C)CCN1C(=O)c2ccc(C(=O)Nc3cc(C(=O)O)cc(C(=O)O)c3)cc2C1=O	0.0	.	.	.	-5.0
COc1ccc(C(=O)c2c(C(F)(F)F)oc3c2C(=O)c2ccccc2C3=O)cc1OC	-45.5	4.0	4.8	101.5*	-18.4
CCN(CC)c1ccc(/C=N/Nc2nc3ccccc3[nH]2)c(O)c1	9.6	8.4	4.0	101.1*	98.0*
CC(C(=O)NC1C=CS(=O)(=O)C1)N1C(=O)/C(=C\c2ccccc2)SC1=S (centres undefined)	99.2*	1.5	1.3	4.7	-3.3
Cc1csc2ncnc(NC3CCN(Cc4ccccc4)CC3)c12	-1.1	-1.4	-0.8	-4.3	73.4
CCOC(=O)c1cnc(COc2ccc(OC)cc2)[nH]c1=O	1.6	-7.7	0.0	-6.7	3.5
COc1ccc(-c2nc(CSCC(=O)NCc3ccc4c(c3)OCO4)c(C)o2)cc1OC	99.2*	-0.5	-1.2	-4.1	-1.9
CCn1c(=N)n(CC(=O)c2ccc(Cl)c(Cl)c2)c2ccccc21	0.3	-0.6	2.9	41.6	23.0
C/C(=N\Nc1ccc(Cl)cc1)c1ccncc1	99.2*	-1.1	0.6	7.2	-10.8
O=C1C2CCCN2C(=O)N1CCCN1CCN(c2cccc(Cl)c2)CC1 (centres undefined)	36.8	3.2	-1.0	2.9	13.4
COc1ccc(C(=O)C2CCCN(Cc3cnc(N4CCCC4)s3)C2)cc1OC (centres undefined)	97.6*	-0.3	4.9	0.1	-21.2
COc1ccc(OCC(=O)NNC(=S)NC(=O)C2CC2)cc1	19.6	.	.	.	13.8
CCn1c(SCC(=O)N/N=C/C=C\c2ccco2)nc2ccccc21	32.3	5.5	5.7	1.8	7.1
O=C(c1ccco1)N1CCN(S(=O)(=O)c2ccc(C3CCCCC3)cc2)CC1	-3.4	5.0	2.0	23.8	-11.3
Cc1c(NC(=S)N/N=C/c2ccc(O)cc2)c(=O)n(-c2ccccc2)n1C	99.2*	1.0	1.9	.	-0.7
O=C(CCNC(=O)c1ccccc1Cl)Nc1cccc(C(F)(F)F)c1	-3.1	2.2	-2.5	-3.0	-13.6
O=C1OC(N2C(=O)CC[C@H]2C(=O)Nc2ccc3c(c2)OCO3)c2ccccc21 (some centres undefined)	-14.9	-13.0	-3.0	-5.7	-10.5
CCCCC1CCC(C(=O)OCC(=O)Nc2ccc(S(N)(=O)=O)cc2)CC1 (centres undefined)	53.1	11.2	5.8	9.5	?
O=C(O)CC/C(=N/Nc1ccc([N+](=O)[O-])cc1)C(=O)O	-17.1	2.3	-2.2	6.6	-0.3
S=C1NC[C@H](c2ccccc2)N1CCCCC1CCCCC1	.	2.4	1.5	12.1	4.0
COc1ccc(-c2nc(CS(=O)CC(=O)NCCCN3CCOCC3)c(C)o2)cc1OC (centres undefined)	99.5*	2.7	-4.2	-10.8	4.2
O=C(NC(CSCc1ccccc1)C(=O)N/N=C/c1ccc(O)cc1O)c1ccc([N+](=O)[O-])cc1 (centres undefined)	15.7	8.0	0.8	105.3*	0.7
CCOc1ccc(/C=N/OCC(=O)Nc2ccc3c(c2)OCO3)cc1	-4.6	-4.7	1.4	-4.1	99.8*
SMILES	ALR inh	PP1 inh	PP5 primary	CSC inhib	Calb FLC
O=[N+]([O-])c1nn(-c2ccc(Cl)cc2)n(O)c1=NCc1cccnc1	4.6	0.0	1.2	-7.1	88.5*
COc1cccc(C(=O)N2CCN=C2SCc2cccnc2)c1OC	99.8*	-1.4	1.4	-7.1	-0.5
CC(C)CCNC(=S)Nc1ccccn1	91.2*	3.3	2.8	-1.3	-5.7
CN(CCCNC(=O)C1CCC(=O)N1Cc1ccc(F)cc1)c1ccccc1 (centres undefined)	98.6*	-4.0	-0.9	-6.4	0.2
c1ccc(Nc2nc(CSc3ncn[nH]3)cs2)cc1	93.6*	-5.9	-1.3	-16.6	5.0
CC(C)Cn1c(O)c(/C=C2\C=NN=C2c2ccccc2)sc1=S	.	1.6	2.3	90.5*	22.8
CCCNC(=O)CN(C)S(=O)(=O)c1ccc(F)cc1	-1.8	-0.6	1.4	7.7	16.4
CCCCn1c(N)c(N(Cc2ccccc2OC)C(=O)CSCC(=O)Nc2cccc(C)c2)c(=O)[nH]c1=O	1.5	.	.	.	-7.7
CCOC(=O)c1ccc(Nc2cc(C)nc(-c3ccccc3)n2)cc1	3.1	4.7	5.5	97.1*	24.7
COc1cc(/C=C2\COC/C(=C\c3cc(OC)c(OC)c(OC)c3)C2=O)cc(OC)c1OC	.	.	.	.	11.7
COc1ccccc1NC(=O)c1c(NC(=O)CCC(=O)O)sc2c1CCCCC2	97.7*	-0.2	2.6	-16.0	5.2
CCCCn1c(=O)[nH]c2c(oc3ccccc32)c1=O	20.8	-3.8	-2.5	3.0	.
Oc1ccc(/C=N/N(c2ccccc2)c2ccccc2)c(O)c1O	.	9.0	0.3	27.4	113.0*
Cn1c(SCC(=O)NCc2ccc3c(c2)OCO3)nc2c(c1=O)SCC2	47.0	2.5	2.9	-8.2	-8.3
CCCCCc1cc(=O)oc2c(C(CCN3CCCCC3)c3ccc(OC)cc3)c(OC)cc(OC)c12 (centres undefined)	.	6.3	2.2	96.5*	11.0
O=[N+]([O-])c1ccc(O)c(/C=N/n2c(CO)nc3ccccc32)c1	-3.1	-3.6	2.0	2.3	2.8
Cc1ccc(CCNc2ccccc2)c[n+]1[O-]	-0.9	-5.1	2.9	-12.0	-7.6
CCCCn1c(Cl)nc2c1c(=O)n(C)c(=O)n2C	-1.3	1.2	-0.2	-12.4	-5.0
O=C(N/N=C/c1c[nH]c2ccccc12)C1CC1(c1ccccc1)c1ccccc1 (centres undefined)	-4.8	-0.9	5.0	78.6*	-4.3
Cc1ccccc1OCCCC(=O)Nc1ccc2c(c1)OCO2	97.8*	-2.1	2.3	25.0	-20.6
COc1ccc(CNc2nc3ccccc3n2CCN2CCCCC2)c(OC)c1	68.6	-0.4	1.0	0.9	-10.4
Cc1nnc(SCC(=O)Nc2ccccc2C(=O)NC2CC2)s1	-4.1	-4.7	0.3	.	?
CC(C)(C)OC(=O)[C@H](Cc1ccccc1)NC(=O)c1nc[nH]c1C(=O)N1CCN(C(=O)OC(C)(C)C)CC1	-1.4	-5.8	1.6	18.2	9.2
COc1ccc(N2CC(NC(=O)N3CCN(c4ccccc4)CC3)CC2=O)cc1 (centres undefined)	96.8*	-3.7	2.2	-23.5	2.4
CCCc1cc(C(N)=O)c(NC(=O)c2ccoc2C)s1	98.2*	4.7	1.6	1.3	16.9
COc1cc(SC#N)ccc1N=Cc1c(C)[nH]n(-c2ccc(C)cc2C)c1=O	99.1*	4.1	2.1	0.4	-0.3
COCCNC(=S)NN(c1ccccc1)c1ccccc1	81.7*	2.1	-2.3	5.7	5.0
Cc1cccc(-c2nc(CSCC(=O)N3CCN(Cc4ccc5c(c4)OCO5)CC3)c(C)o2)c1	98.4*	3.8	4.5	29.0	-40.5
